Several values for one entry are separate records, joined by “and”; a condition that tells them apart may be missing. Equal entries are not always repeated. Inconclusive results are not listed. A number with no mark means an inactive call. Activity calls are given as the source filed them. The call rests on the fitted dose curve; in most records, active means well fitted curve in the direction sought with a large enough effect; inconclusive means small, poorly fitted or top-dose-only effect, or another doubt; inactive means no such curve, though single readings can be large; an effect the other way counts as inactive or inconclusive.
Tests used:
[1] = Viability qHTS for spleen associated tyrosine kinase inhibitor (SYKi) naive MV4-11 cells (AID 1963823); further: nearly all actives have a fitted effect of over 40% in size
Method in brief: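 qHTS, SYK inhibitor-naive MV4-11; 500 cells/well; 72 hr compound exposure, 37 C; CellTiter-Glo added, 10 min RT; luminescence read.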

[2] = Viability qHTS for spleen associated tyrosine kinase inhibitor (SYKi) drug resistant MV4-11 cells (AID 1963824); further: nearly all actives have a fitted effect of over 35% in size
Method in brief: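 SYK-inhibitor-resistant MV4-11 AML cells were seeded at 500 per well onto compound and cultured 72 hours (37 °C, 5% CO2). CellTiter-Glo was then added, and after 10 min at room temperature, luminescence gave viability.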

[3] = Quantitative highthroughput screen to assess conditional lethalithy of P12 Ichikawa cells grown in Human Plasma-Like Medium with dialyzed fetal bovine serum (HPLM+ds) (AID 1963879); conditions: Potency: viability; further: nearly all actives have a fitted effect of over 35% in size; on Viability: series mostly up to about 46 µM
Method in brief: (§1)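 Each medium arm—HPLM with 10% dialyzed FBS, or RPMI1640 with 5 mM glucose and 10% untreated or dialyzed FBS—was screened against an 11-point, 3-fold compound titration for 48 h at 37 °C, with CellTiter-Glo luminescence as endpoint.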

[4] = Quantitative highthroughput screen to assess conditional lethalithy of P12 Ichikawa cells grown in RPMI1640 with untreated serum (RPMI+s) (AID 1963881); conditions: Potency: viability; further: nearly all actives have a fitted effect of over 35% in size;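 on Viability: series mostly up to about 46 µM; 100% = DMSO wells and 0% = empty wells without cells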
Method in brief: as §1

[5] = Quantitative highthroughput screen to assess conditional lethalithy of SEM cells grown in Human Plasma-Like Medium with dialyzed fetal bovine serum (HPLM+ds) (AID 1963882); further: nearly all actives have a fitted effect of over 35% in size
Method in brief: as §1

[6] = Quantitative highthroughput screen to assess conditional lethalithy of SEM cells grown in RPMI1640 with dialyzed fetal bovine serum (RPMI+ds) (AID 1963884); further: nearly all actives have a fitted effect of over 35% in size
Method in brief: as §1

[7] = Quantitative highthroughput screen to assess conditional lethalithy of P12 Ichikawa cells grown in RPMI1640 with dialyzed fetal bovine serum (RPMI+ds) (AID 1963880); conditions: Potency: P12-Ichikawa viability; further: nearly all actives have a fitted effect of over 35% in size;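 on Viability: 100% = DMSO wells and 0% = empty wells on each plate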
Method in brief: as §1

[8] = Cellular viability qHTS for adrenocortical cancer (ACC) cell line SW-13 (AID 1963989); conditions: SW-13 ACC cells viability, CellTiter-Glo, 48 h; activity (max response): hits give low values; further: nearly all actives have a fitted effect of over 65% in size;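 on activity (max response): cells grown in serum-free medium with ITS supplement; on the % scale 0 is the no-effect control and ±100 the full control effect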
Method in brief: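 IC50 and maximal-response values come from four-parameter logistic fits of titration data. SW-13 cells in serum-free medium received compounds (up to 46 uM final) for 48 h before CellTiter-Glo luminescence.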

[9] = Cellular viability qHTS for adrenocortical cancer (ACC) cell line NCI-H295R (AID 1963990); further: nearly all actives have a fitted effect of over 60% in size
Method in brief: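 Adrenocortical carcinoma cells, suspended at 300 000 cells/mL in serum-free DMEM plus ITS, rested overnight before pin transfer of compound. After two days' incubation, ATP-dependent luminescence was recorded and curve-fitted.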

[10] = Quantitative highthroughput screen to assess conditional lethalithy of SEM cells grown in RPMI1640 with unreated serum (RPMI+s) (AID 1963883); further: nearly all actives have a fitted effect of over 35% in size
Method in brief: as §1
Potency means the concentration at half of the fitted maximal effect.

SMILES | Potency [1] | Potency [2] | Potency [3] | Potency [4] | Potency [5] | Potency [6] | Potency [7] | activity (max response) [8] [%] | Potency [9] | Potency [10] | Potency [8]
C[C@]1(CO)CN(c2cc(C(=O)Nc3ccc4c(c3)-c3c(c(C(N)=O)nn3-c3ccc(F)cc3)CC4)c(Cl)cn2)C[C@@]1(C)CO | 3660 nM (active) | 2910 nM (active) | 16.6 µM (active) | 16.6 µM (active) | 18.7 µM (active) | 18.7 µM (active) |  |  |  |  | 
Nc1ncnc2c1c(-c1cccc(OCc3ccccc3)c1)cn2C1CC(CN2CCC2)C1 (configuration not stated) | 580 nM (active) | 920 nM (active) | inactive | inactive |  |  | inactive | 12.1 | inactive |  | 
CN1CCCN(C(=O)c2cccc(-c3ccc(C=C4C(=O)Nc5ccc(Cl)cc54)o3)c2)CC1 | 517 nM (active) | 461 nM (active) | 2.96 µM (active) |  | 5.9 µM (active) | 1.87 µM (active) | 14.8 µM (active) |  |  | 1.32 µM (active) | 
CCc1c2c(nc3ccc(OC(=O)N4CCC(N5CCCCC5)CC4)cc13)-c1cc3c(c(=O)n1C2)COC(=O)[C@]3(O)CC | 2.99 µM (active) and 263 nM (active) | 2.66 µM (active) and 296 nM (active) | 1.18 µM (active) | 0.833 µM (active) | 2.35 µM (active) | 1.48 µM (active) | 1.18 µM (active) |  |  | 1.87 µM (active) | 3.66 µM (active) and 3.55 µM (active)
OCCN1CCN(CCCN2c3ccccc3Sc3ccc(C(F)(F)F)cc32)CC1 | 16.8 µM (active) and 5.25 µM (active) | 26.6 µM (active) and 5.25 µM (active) | 7.43 µM (active) | 11.8 µM (active) |  |  |  | 8.75 | inactive |  | 
Oc1ccc(-c2ccc(-c3cc(Nc4cccc(CNC5CC5)c4)n[nH]3)cc2)c(O)c1 | 833 nM (active) | 461 nM (active) | 2.35 µM (active) | 2.35 µM (active) | 1.66 µM (active) |  |  |  | 10 µM (active) | 4.69 µM (active) | 
Cn1cnc2c(F)c(Nc3ccc(Br)cc3F)c(C(=O)NOCCO)cc21 | 206 nM (active) | 146 nM (active) | inactive | inactive |  |  | inactive |  | inactive |  | 
CN[C@@H]1CN(c2ccc3c(=O)c(C(=O)O)cn(-c4nccs4)c3n2)C[C@@H]1OC | 407 nM (active) | 512 nM (active) | 14.4 µM (active) | 6.45 µM (active) | 6.45 µM (active) |  | 8.12 µM (active) | -14.5 |  | 1.44 µM (active) | 
O=C(O)C1(Cc2cccc(Nc3nccs3)n2)CCC(Oc2cccc(Cl)c2F)CC1 (configuration not stated) | 517 nM (active) | 461 nM (active) and 468 nM (active) | 2.35 µM (active) | 2.64 µM (active) | 2.96 µM (active) |  |  |  |  |  | 
CC(C)(O)c1cc2nc(-c3cnc(N)nc3)nc(N3CCOCC3)c2s1 | 580 nM (active) | 1160 nM (active) | 0.935 µM (active) |  |  |  |  |  | 1 µM (active) |  | 1.26 µM (active)
CN1CCN(CCOc2cc(OC3CCOCC3)c3c(Nc4c(Cl)ccc5c4OCO5)ncnc3c2)CC1 | 6.51 µM (active) and 5.9 µM (active) | 9.2 µM (active) and 9.34 µM (active) | 8.33 µM (active) | 29.6 µM (active) |  | 10.5 µM (active) | 18.7 µM (active) |  | 31.6 µM (active) | 6.62 µM (active) | 3.98 µM (active)
NC(=O)[C@H]1CCS[C@@H]2C[C@]3(CCCN3C(=O)Cc3ccc(NC(=O)COc4ccc(Cl)cc4Cl)cc3)C(=O)N12 | 3260 nM (active) | 2910 nM (active) | 0.588 µM (active) |  |  | 1.86 µM (active) | 1.48 µM (active) |  | 3.98 µM (active) |  | 
NC(=NCCCCCCN=C(N)N=C(N)Nc1ccc(Cl)cc1)N=C(N)Nc1ccc(Cl)cc1 | 2350 nM (active) | 2630 nM (active) | inactive | 20.9 µM (active) |  |  |  |  | 17.8 µM (active) |  | 3.98 µM (active)
CN(CC(=O)N(Cc1ccc(C2CCCCC2)cc1)c1ccc(C(=O)O)c(O)c1)S(=O)(=O)c1c(F)c(F)c(F)c(F)c1F | 4170 nM (active) | 2630 nM (active) | 20.9 µM (active) |  |  |  |  | -5.17 |  | 16.6 µM (active) | 
NC(=O)Nc1cc(-c2ccc(CN3CCOCC3)cc2)sc1C(N)=O | 209 nM (active) | 468 nM (active) | 0.118 µM (active) | 0.118 µM (active) | 0.132 µM (active) | 0.105 µM (active) | 0.118 µM (active) | -17.8 | 5.01 µM (active) | 0.118 µM (active) | 

— PubChem BioAssay (NCATS)
